In PubChem BioAssay (NCI):
Where “and” joins values, the source holds several entries; their conditions need not be identical. Equal values may be shown once. Compounds without any hit were thinned out: in the full panel of roughly 83,000, 20% have a hit.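 Assay: single dose, 48 h. Readout: percent growth (0 = no net growth; negative = cell death). Active: <10.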 Calls of active or inactive are those of the source. Where a SMILES comes first, the peptide text is derived from it. [ ]: non-standard residue; d: D form. ξ: configuration not given here. ξD = NC(CC(=O)O)C(=O)O

The compounds below were run on TK-10 renal (assay: NCI-60 one-dose screen, 48 h (100 = growth as untreated, 0 = no growth, -100 = all killed)). Conditions: 10 µM.
Protocol: Growth inhibition of the TK-10 human tumor cell line is measured as a screen for anti-cancer activity. Cells are grown in 96 well plates and exposed to the test compound for 48 hours. Compounds are tested at a single concentration, which is 10^-5 M for most compounds. The reported endpoint is percent growth (GI% or GIPRCNT), where numbers from 0 - 100% represent growth inhibition, and numbers from -100% - 0 represent cell death. For example, a value of 40 represents 60% growth inhibition. A value of 0 means no net growth occurred over the course of the experiment. A value of -40 indicates 40% of cells at the beginning of the experiment died by the end of the experiment. A value of -100 means all cells are dead at the end of the experiment.
NCI-60 Human Tumor Cell Lines Screen was performed using the standard one-dose NCI protocol, which is described in more detail at https://dtp.cancer.gov/discovery_development/nci-60/default.htm.
Compounds with GIPRCNT values below 10 were considered active. Activity score was based on GIPRCNT using the following formula: […]
Score is 0 for GIPRCNT values of 100 or above, 50 for GIPRCNT values of 0, and 100 for GIPRCNT values of -100.
`CC(C)=CCCC(C)C1=C(O)C(=O)C(C)=CC1=O` (stereo not given) was tested, and the growth was 5.08% (active).

Same assay, conditions: 10 µM unless noted
For `Oc1ccc2ccccc2c1N=Nc1nccs1`, the growth was -14% (active). `CCOc1cc(F)c([N+](=O)[O-])cc1[N+](=O)[O-]` was tested, and the growth was 12.5% (inactive). With `CCCCCCC1N=C(N)N=C(N)N1c1cccc(Cl)c1` (stereo not given) the growth was 67.6% (inactive). For `Cc1onc(-c2ccccc2)c1C(=O)N/N=C/c1cc(Cl)cc(Cl)c1O`, the growth was 40.1% (inactive). With `NC(=S)N/N=C\c1nccc2c(C(F)(F)F)cccc12` the growth was 17% (inactive). For `COc1cc(NCc2ccc3nc(N)nc(N)c3c2C)cc(OC)c1OC` (tested in a mixture with another compound), the growth was 31.1% (inactive). For `O=C1/C(=C/c2ccccc2)CCC/C1=C\c1ccccc1`, the growth was 104% (inactive). With `NC(=Nc1nc(-c2ccccn2)cc2ccccc12)c1ccccn1` the growth was 31.5% (inactive). For `O=C(CCc1ccccc1)ON1C(=S)NC(c2ccccc2)(c2ccccc2)C1=S`, the growth was -6.92% [100 µM] (active) and -21.7% [100 µM] (active). For `C=C1C(=O)C2=CC1CCC(=O)C1(C)CCC(OC(C)=O)C(C)(C)C1CC2O` (stereo not given), the growth was -96% [100 µM] (active) and -89.5% [100 µM] (active). For `CC(=O)OC1CC2CCC1(C)C2(C)C` (stereo not given), the growth was 106% (inactive). For `CC(C)N=C(N)/N=C(\N)Nc1ccc2ccc3ccccc3c2c1`, the growth was -89.6% (active). `CCOC(=O)C1(C)CCCC1N` (stereo not given) was tested, and the growth was 98.7% (inactive). In the case of `CC[n+]1ccc(Nc2ccc(NC(=O)c3ccc(Nc4cc[n+](CC)c5ccc([N+](=O)[O-])cc45)cc3)cc2)cc1`, the growth was 152% (inactive). For `O=C(O)c1cc2c(s1)C(=O)c1sccc1C2=O`, the growth was 115% (inactive). For `CC1OC(OC2C(OC3CCC4(C)C(CCC5(C)C4CC=C4C6CC(C)(C)CCC6(C(=O)O)CCC45C)C3(C)CO)OCC(O)C2O)C(O)C(O)C1O` (stereo not given), the growth was -92.1% [100 µM] (active) and -100% [100 µM] (active). In the case of `COc1ccc2c(c1)C(N)=C(c1ccccc1)C2=O`, the growth was 99.7% [100 µM] (inactive) and 3.68% [100 µM] (active). `Cn1c(COC(=O)NC2CCCCC2)c(COC(=O)NC2CCCCC2)c2ccc3cc(Cl)c(Cl)cc3c21` was tested, and the growth was -93.7% [100 µM] (active). In the case of `CCCCCCCCCCCCCCCC[N+]1(C)CCCC1c1cccnc1` (stereo not given), the growth was 49.7% (inactive). With `CCOC(=O)C1=C(C(=O)c2ccccc2)C(c2cccc([N+](=O)[O-])c2)C(C(=O)c2ccccc2)=C(C(=O)OCC)N1` the growth was 112% (inactive). In the case of `CC1(C=O)CCC23COC4(CCC5C6(C)CCC(OC7OCC(OC8OC(CO)C(O)C(OC9OC(CO)C(O)C(O)C9O)C8OC8OCC(O)C(O)C8O)C(O)C7OC7OC(CO)C(O)C(O)C7O)C(C)(C)C6CCC5(C)C4(C)CC2O)C3C1` (stereo not given), the growth was -87.3% [100 µM] (active) and -69.8% [100 µM] (active). `O=C(O)CCCOc1cc(-c2ccccc2F)nc2cc3c(cc12)OCO3` was tested, and the growth was 53.8% [100 µM] (inactive) and 2.37% [100 µM] (active). With `COC(=O)c1ccc(=O)c2nc3/c(=C/O)c(O)cc(=O)c3[nH]c12` the growth was 48.1% (inactive). `O=C(/C(Cl)=N/O)c1ccc(-c2ccccc2)cc1` was tested, and the growth was 106% (inactive). In the case of `Oc1ccccc1N=Cc1ccccc1`, the growth was 122% (inactive). For `Oc1ccc(Cl)cc1Cc1cc(Cl)ccc1O`, the growth was 113% (inactive). In the case of `CC(C)c1ccc(Nc2n[nH]c(=S)s2)cc1`, the growth was 93.1% (inactive). For `NCC(=O)NC(CC(=O)O)C(=O)O` (stereo not given) (H-Gly-[ξD]-OH), the growth was 97.7% (inactive). In the case of `CCCCCCCCc1cc(Cl)c(O)c(Cl)c1`, the growth was 113% (inactive). With `O=[N+]([O-])/C(=C/c1ccccc1)c1ccccc1` the growth was 89.5% (inactive). `NC(=S)N/N=C\c1nccc2c(N)cccc12` was tested, and the growth was 48% (inactive). In the case of `COc1ccc(NC(=O)/C(=C/N2C(=O)/C(=C/c3ccc(OC)c(OC)c3)NC2=S)C(C)=O)cc1`, the growth was 110% (inactive). With `CN(C)c1ccc(/C=C/c2sc3ccc4ccccc4c3[n+]2C)cc1` the growth was -42.1% (active). In the case of `Cc1ccc2cccc(OC(=O)Nc3cccc(C(F)(F)F)c3)c2n1`, the growth was 83% (inactive). `O=[N+]([O-])c1ccc(Oc2ccccc2Cl)c([N+](=O)[O-])c1` was tested, and the growth was 98.7% (inactive). For `COc1ccc(OC)c(Cc2cnc3nc(N)nc(N)c3c2C)c1`, the growth was 27.5% [100 µM] (inactive) and -100% [100 µM] (active). With `CCCCCCCCCCCCCCCCSC(=NCC)NCC` the growth was 50.7% (inactive). With `CCCCOS(=O)(=O)c1ccccc1` the growth was 106% (inactive).

Same assay, conditions: 100 µM
With `CC(C)=CCCC(C)C1=C(O)C(=O)C(C)=CC1=O` (stereo not given) the growth was -99.3% (active) and -84.7% (active).
